{"source": "PubChem BioAssay (EPA / NIEHS)", "note": "Several values for one entry are separate records, joined by “and”; a condition that tells them apart may be missing. Equal entries are not always repeated. Inconclusive results are not listed. Activity calls are given as the source filed them. The calls were made as follows: active = hit-call score of the fitted dose curve at least 0.9, where 1 is the maximum; inconclusive = response in the unintended direction; inactive = score below 0.9.", "data": [{"molecular_target": "Muscarinic acetylcholine receptor M2 (Homo sapiens) (UniProt P08172)", "sequence (P08172 whole entry, looked up)": "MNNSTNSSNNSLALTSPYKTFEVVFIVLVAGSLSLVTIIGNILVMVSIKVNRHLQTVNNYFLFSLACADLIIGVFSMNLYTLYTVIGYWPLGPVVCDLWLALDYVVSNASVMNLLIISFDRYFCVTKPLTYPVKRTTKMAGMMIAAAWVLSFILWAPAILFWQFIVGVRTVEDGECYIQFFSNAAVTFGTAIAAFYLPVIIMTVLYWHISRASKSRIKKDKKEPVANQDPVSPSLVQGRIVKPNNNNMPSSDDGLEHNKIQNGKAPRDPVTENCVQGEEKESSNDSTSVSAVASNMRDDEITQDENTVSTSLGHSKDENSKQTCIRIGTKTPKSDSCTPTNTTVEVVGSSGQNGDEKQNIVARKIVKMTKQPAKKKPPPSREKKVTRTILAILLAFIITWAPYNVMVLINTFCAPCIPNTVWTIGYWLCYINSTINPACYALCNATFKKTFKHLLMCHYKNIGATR", "assay": "NVS_GPCR_hM2: NovaScreen (NVS) G Protein-Coupled Receptor Assay for human Muscarinic, M2 Receptor (AID 2283273)", "experimental": "(§1) NVS_GPCR_hM2 is a biochemical, single-readout assay that uses extracted gene-proteins from CHO in a cell-free assay. Measurements were taken 1 hour after chemical dosing in a 96-well plate.NVS_GPCR_hM2 is one of one assay component(s) measured or calculated from the NVS_GPCR_hM2 assay. It is designed to make measurements of radioligand binding, a form of binding reporter, as detected with scintillation counting signals by Filter-based radiodetection technology.Data from the assay component NVS_GPCR_hM2 was analyzed into 1 assay endpoint. This assay endpoint, NVS_GPCR_hM2, was analyzed in the positive analysis fitting direction relative to DMSO as the negative control and baseline of activity. Using a type of binding reporter, loss-of-signal activity can be used to understand changes in the binding as they relate to the gene CHRM2. Furthermore, this assay endpoint can be referred to as a primary readout, because the performed assay has only produced 1 assay endpoint. To generalize the intended target to other relatable targets, this assay endpoint is annotated to the gpcr intended target family, where the subfamily is rhodopsin-like receptor.\nBinding assays used specific radioligands (tritiated, iodinated) with non-radioactive competitive displacement ligands in agonist or antagonist protocols (as indicated) and various reference compounds and inhibitors to titrate specific binding to receptors and transporters. Most enzyme assays (CYPs, kinases, phosphatases, proteases, HDACs) used recombinant protein and specific substrates (fluorescence mostly, some colorimetric and radioactive) and inhibitors, followed by a biochemical separation of substrate and product. All assays for the biochemical HTS were initially run in duplicate at a single concentration (10 uM for CYP450 assays and 25 uM for all others). […] Each assay was run with positive and negative controls, and concurrent controls on every plate. […]", "values": [{"smiles": "COP(=S)(OC)Oc1nc(Cl)c(Cl)cc1Cl", "outcome": "inactive"}, {"smiles": "COc1ccc(C(c2ccc(OC)cc2)C(Cl)(Cl)Cl)cc1", "outcome": "inactive"}, {"smiles": "CNC(=S)S", "outcome": "inactive"}]}, {"molecular_target": "human Muscarinic, M4 Receptor, CHRM4 (gene 1132) (UniProt P08173)", "sequence (P08173 whole entry, looked up)": "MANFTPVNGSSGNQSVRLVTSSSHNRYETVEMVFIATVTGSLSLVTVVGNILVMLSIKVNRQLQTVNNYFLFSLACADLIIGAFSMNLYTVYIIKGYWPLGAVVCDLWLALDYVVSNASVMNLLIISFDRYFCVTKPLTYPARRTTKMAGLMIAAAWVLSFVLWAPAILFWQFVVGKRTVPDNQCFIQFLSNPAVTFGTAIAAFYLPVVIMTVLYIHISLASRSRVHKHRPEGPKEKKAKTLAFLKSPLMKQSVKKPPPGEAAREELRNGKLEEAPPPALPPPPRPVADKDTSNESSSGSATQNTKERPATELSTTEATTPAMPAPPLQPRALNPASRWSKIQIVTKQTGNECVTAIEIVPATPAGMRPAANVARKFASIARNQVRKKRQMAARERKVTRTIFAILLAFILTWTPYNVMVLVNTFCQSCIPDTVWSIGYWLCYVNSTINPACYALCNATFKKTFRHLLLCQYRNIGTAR", "assay": "NVS_GPCR_hM4: NovaScreen (NVS) G Protein-Coupled Receptor Assay for human Muscarinic, M4 Receptor (AID 2283274)", "procedure,_shortened": "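Cell-free radioligand displacement using CHO-derived human M4 receptor protein, 1 h after dosing; bound radioactivity by filtration and scintillation counting. Primary screen single 25 uM duplicate, actives followed in concentration series.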", "values": [{"smiles": "COC(=O)C=C(C)OP(=O)(OC)OC", "outcome": "inactive"}, {"smiles": "CN(C)C(=S)SSC(=S)N(C)C", "outcome": "inactive"}, {"smiles": "CCCC1COC(Cn2cncn2)(c2ccc(Cl)cc2Cl)O1", "note": "(centres undefined)", "outcome": "inactive"}, {"smiles": "COc1ccc(C(c2ccc(OC)cc2)C(Cl)(Cl)Cl)cc1", "outcome": "inactive"}]}, {"molecular_target": "human Neuropeptide Receptor Y1 (NPY1), NPY1R (gene 4886) (UniProt P25929)", "sequence (P25929 whole entry, looked up)": "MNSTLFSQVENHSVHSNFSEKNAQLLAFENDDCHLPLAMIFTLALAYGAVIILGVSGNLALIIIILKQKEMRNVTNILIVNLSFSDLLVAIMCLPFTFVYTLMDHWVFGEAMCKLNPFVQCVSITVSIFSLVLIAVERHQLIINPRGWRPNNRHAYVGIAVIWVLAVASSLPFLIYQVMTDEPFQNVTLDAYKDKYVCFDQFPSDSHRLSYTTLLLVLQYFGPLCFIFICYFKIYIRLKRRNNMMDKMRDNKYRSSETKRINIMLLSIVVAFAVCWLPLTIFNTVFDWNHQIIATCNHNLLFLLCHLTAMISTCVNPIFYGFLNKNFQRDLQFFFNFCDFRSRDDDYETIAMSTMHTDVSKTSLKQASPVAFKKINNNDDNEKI", "assay": "NVS_GPCR_hNPY1: NovaScreen (NVS) G Protein-Coupled Receptor Assay for human Neuropeptide Receptor Y1 (NPY1) (AID 2283276)", "experimental": "as §1, with “NVS_GPCR_hNPY1” for “NVS_GPCR_hM2”, “SK-N-MC” for “CHO”, “plate.NVS_GPCR_hNPY1” for “plate.NVS_GPCR_hM2”, “NVS_GPCR_hNPY1,” for “NVS_GPCR_hM2,”, “NPY1R.” for “CHRM2.”\nBinding assays used specific radioligands (tritiated, iodinated) with non-radioactive competitive displacement ligands in agonist or antagonist protocols (as indicated) and various reference compounds and inhibitors to titrate specific binding to receptors and transporters. Most enzyme assays (CYPs, kinases, phosphatases, proteases, HDACs) used recombinant protein and specific substrates (fluorescence mostly, some colorimetric and radioactive) and inhibitors, followed by a biochemical separation of substrate and product. All assays for the biochemical HTS were initially run in duplicate at a single concentration (10 uM for CYP450 assays and 25 uM for all others). […] Each assay was run with positive and negative controls, and concurrent controls on every plate. The follow-up (secondary) screen tested active chemical-pairs in concentration series, as well as a few additional assays not tested in the primary screen, some selected negative inactives, and several cases re-run in the concentration series for confirmatory purposes.", "values": [{"smiles": "CN(C)C(=S)SSC(=S)N(C)C", "AC50": "14.7 µM (active)"}, {"smiles": "CCCCNC(=O)OCC#CI", "AC50": "15.9 µM (active) and 14.4 µM (active)"}, {"smiles": "CS/C(C)=N/OC(=O)N(C)SN(C)C(=O)O/N=C(\\C)SC", "AC50": "25 µM (active)"}, {"smiles": "CNC(=S)S", "outcome": "inactive"}]}, {"molecular_target": "human Neurokinin, NK2 Receptor, TACR2 (gene 6865) (UniProt P21452)", "sequence (P21452 whole entry, looked up)": "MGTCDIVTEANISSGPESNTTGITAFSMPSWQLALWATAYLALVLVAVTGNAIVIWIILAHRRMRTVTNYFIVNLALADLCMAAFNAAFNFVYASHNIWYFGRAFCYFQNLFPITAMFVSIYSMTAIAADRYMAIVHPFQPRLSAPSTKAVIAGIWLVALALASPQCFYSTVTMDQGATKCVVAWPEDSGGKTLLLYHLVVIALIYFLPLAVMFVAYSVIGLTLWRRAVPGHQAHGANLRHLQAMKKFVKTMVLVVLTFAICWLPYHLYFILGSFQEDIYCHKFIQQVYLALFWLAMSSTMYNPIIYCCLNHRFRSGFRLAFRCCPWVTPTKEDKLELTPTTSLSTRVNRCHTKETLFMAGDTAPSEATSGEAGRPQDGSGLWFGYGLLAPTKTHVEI", "assay": "NVS_GPCR_hNK2: NovaScreen (NVS) G Protein-Coupled Receptor Assay for human Neurokinin, NK2 Receptor (AID 2283278)", "procedure,_shortened": "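Cell-free radioligand binding using receptor protein extracted from CHO cells; readings taken 4 hours after chemical dosing by filter-based scintillation counting. Primary screen ran single concentration (25 uM) in duplicate; actives followed up in concentration series, loss-of-signal versus DMSO baseline.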", "values": [{"smiles": "Cc1ccc(-c2c(Cl)nc(C#N)n2S(=O)(=O)N(C)C)cc1", "outcome": "inactive"}, {"smiles": "CCOC(=O)C(Cl)Cc1cc(-n2nc(C)n(C(F)F)c2=O)c(F)cc1Cl", "note": "(centres undefined)", "outcome": "inactive"}, {"smiles": "COc1ccc(C(c2ccc(OC)cc2)C(Cl)(Cl)Cl)cc1", "outcome": "inactive"}]}]}
